Screening results: PubChem, several laboratories
Autofluor counter – compound fluorescence in toxin protease inhibitor counterscreen; compound autofluorescence counterscreen, microsphere flow cytometry; stronger effect = higher value; fluorescence intensity (concentration not given with the values); 3.1% of 360,000 active; AID 624483; in the data active = fluorescence intensity above about 16000; inconclusive = no clear call, values can overlap the other calls
BoNT-A LC inh2 – BoNT A light chain protease inhibition | AID 588499 | multiplex microsphere protease substrate cleavage, flow cytometry | 0.17% of 360,000 active | inhibition, % at 10 µM; in the data active = inhibition above about 30%; inconclusive = no clear call, values can overlap the other calls; note: plate controls were buffer without enzyme for full effect and enzyme alone for no effect
Anthrax LF prot – blocks Bacillus anthracis lethal factor protease; P15917; multiplex microsphere protease cleavage assay, LF; inhibition, % at 10 µM; 0.12% of 360,000 active; in the data active = inhibition above about 30%; inconclusive = no clear call, values can overlap the other calls; note: plate controls were buffer without enzyme for full effect and enzyme alone for no effect
Target sequence (P15917 whole entry, looked up): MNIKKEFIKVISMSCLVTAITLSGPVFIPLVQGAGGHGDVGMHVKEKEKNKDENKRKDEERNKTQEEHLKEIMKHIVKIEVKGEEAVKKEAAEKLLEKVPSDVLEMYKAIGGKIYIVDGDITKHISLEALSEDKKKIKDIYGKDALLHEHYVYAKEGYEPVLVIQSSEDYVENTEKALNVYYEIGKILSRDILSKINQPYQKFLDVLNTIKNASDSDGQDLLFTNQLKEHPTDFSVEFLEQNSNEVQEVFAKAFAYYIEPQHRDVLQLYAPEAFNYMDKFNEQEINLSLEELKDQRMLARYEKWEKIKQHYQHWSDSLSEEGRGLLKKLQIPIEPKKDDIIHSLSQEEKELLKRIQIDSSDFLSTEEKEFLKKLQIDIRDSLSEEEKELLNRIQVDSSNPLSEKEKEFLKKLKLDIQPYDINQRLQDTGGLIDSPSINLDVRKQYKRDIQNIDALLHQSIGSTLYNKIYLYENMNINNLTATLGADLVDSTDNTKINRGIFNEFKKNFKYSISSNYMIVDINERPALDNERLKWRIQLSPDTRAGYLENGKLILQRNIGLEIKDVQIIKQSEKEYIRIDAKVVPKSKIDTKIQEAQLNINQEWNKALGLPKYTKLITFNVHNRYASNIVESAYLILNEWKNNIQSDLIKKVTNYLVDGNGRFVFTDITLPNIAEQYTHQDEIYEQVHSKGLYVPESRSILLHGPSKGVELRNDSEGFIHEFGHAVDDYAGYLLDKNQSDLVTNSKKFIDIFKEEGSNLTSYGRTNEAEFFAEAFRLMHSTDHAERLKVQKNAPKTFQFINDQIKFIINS
CCHF vOTU inh – CCHFV vOTU protease inhibition; 0.55% of 370,000 active; Pep-AMC fluorescence; inhibition, % at 11.5 µM; in the data active = inhibition above about 30%; note: 0% = vehicle wells with enzyme and 100% = no enzyme wells
BoNT-F LC inh – BoNT F light chain protease inhibition | Multiplex microsphere protease cleavage assay, flow cytometry | inhibition, % at 10 µM | 0.22% of 360,000 active; in the data active = inhibition above about 35%, passing the limit was not always enough; inconclusive = no clear call, values can overlap the other calls; note: plate controls were buffer without enzyme for full effect and enzyme alone for no effect
SARS 3CLpro inh – SARS-CoV 3CLpro protease inhibition | AID 1706 | inhibition, % at 6 µM | P0C6X7 | 0.14% of 290,000 active | recombinant SARS-CoV 3CLpro, quenched FRET peptide cleavage; in the data active = inhibition above about 12%
BoNT-A LC CP2 – blocks botulinum neurotoxin A light chain protease. inhibition, % at 10 µM. shares compounds with BoNT-A LC inh2. 10% of 150 active. AID 602325. multiplex microsphere protease cleavage assay, flow cytometry; in the data active = inhibition above about 24%
LF protease CP2 – Bacillus anthracis lethal factor protease inhibition; 7% of 150 active; inhibition, % at 10 µM; multiplex microsphere protease cleavage assay; shares compounds with BoNT-A LC inh2
BoNT-F LC CP2 – blocks botulinum neurotoxin F light chain protease; AID 602336; 7% of 150 active; multiplex microsphere protease cleavage assay, flow cytometry; inhibition, % at 10 µM; shares compounds with BoNT-A LC inh2
* marks the source's active call; other numbers are inactive results; u = inconclusive; x = not tested or not shown. A selection: hits, their analogues and other compounds. The true share with any hit is near 3.9%. Cut-off read from the data, not from the text of the source, unless noted: active = inhibition above about 25%; inactive = the rest.

SMILES	Autofluor counter	BoNT-A LC inh2	Anthrax LF prot	CCHF vOTU inh	BoNT-F LC inh	SARS 3CLpro inh	BoNT-A LC CP2	LF protease CP2	BoNT-F LC CP2
O=C(COc1ccccc1)OCC(=O)c1c[nH]c2ccccc12	2839	0.4	-5.1	-27.7	0.0	x	0.8	0.9	3.2
Cc1nc2c(C(=O)NCc3ccccc3Cl)c[nH]n2c(=O)c1Cl	13100	-0.1	0.5	29.3	0.5	9.6	x	x	x
COc1ccc(-c2oc3c(OC)c(OC)c(OC)c(O)c3c(=O)c2OC)cc1OC	4692	38.6*	33.8*	3.2	11.0	1.8	16.7	19.0	18.8
Cn1ccc2c(-c3ccc(F)nc3)cc3c(c21)C1CCC3C1 (centres undefined)	3942	50.3*	37.2*	-3.8	4.6	x	33.4*	32.2*	0.8
Cc1cc2cc(CNC(=O)Nc3cccc(Cl)c3)ccc2n1C	1277	48.4*	-137.0	3.4	-140.3	-3.4	8.1	8.9	10.2
Cc1cc2cc(CNC(=O)c3ccc(S(=O)(=O)N4CCOCC4)cc3)ccc2n1C	1461	80.7*	-76.4	-3.3	-92.2	-0.8	6.2	4.1	7.7
O=C(Cn1nnc(-c2ccc(N3CCOCC3)cc2)n1)N1CCOCC1	x	x	x	x	x	4.7	x	x	x
COc1ccc(-c2cc3c(c4c2ccn4C)C2CCC3C2)cc1OC (centres undefined)	4059	20.5	6.5	-5.1	-30.3	x	13.6	2.7	-22.0
Cc1cc2ccccc2n1CCNC(=O)Cc1ccccc1	1072	72.2*	-75.6	-0.4	-90.7	-2.3	24.0*	30.1*	11.7
Cc1cc2ccccc2n1CCNC(=O)C(C)C	3584	80.1*	59.5*	-0.8	13.0	2.4	29.2*	34.0*	15.4
O=C(Nc1cccc([N+](=O)[O-])c1)NC1CCCCN(Cc2ccc(Cl)cc2)C1=O (centres undefined)	x	x	x	4.0	x	x	x	x	x
Cc1ccc(C(=O)OCC(=O)c2c[nH]c3ccccc23)cc1	2547	0.5	1.0	4.0	-6.2	-5.4	4.1	3.3	14.4
Cn1ccc2c(-c3cccnc3)cc3c(c21)C1CCC3C1 (centres undefined)	5938	0.8	4.2	-6.2	1.5	x	1.7	0.4	9.6
COc1ccc(S(=O)(=O)N2CCCCCC2)c2ccccc12	x	x	x	0.7	x	x	x	x	x
Cc1nc2ccc(NC(=O)c3cccc(S(=O)(=O)N4CC(C)OC(C)C4)c3)cc2s1 (centres undefined)	7927	25.1	30.5*	9.2	19.9	-2.4	5.0	5.7	5.6
Cc1cc2cc(CNS(=O)(=O)c3ccc4ccccc4c3)ccc2n1C	2284	47.2*	-89.1	1.6	-108.3	-1.8	19.7	6.4	-26.9
Cc1cc(C)c(S(=O)(=O)NCc2ccc3c(c2)cc(C)n3C)c(C)c1	1929	77.5*	-36.1	11.3	-79.4	-1.2	5.0	1.0	-7.7
Cc1cc(C(=O)O[C@H]2CCC[C@]3(C(=O)N(Cc4ccccc4)c4ccccc43)[C@H]2NC(=O)CCc2ccccc2)no1	x	x	x	3.6	x	x	x	x	x
Cc1c(C(=O)NCc2ccc3c(c2)cc(C)n3C)cccc1[N+](=O)[O-]	1750	77.9*	-100.3	4.1	-88.4	2.3	5.8	3.0	-7.9
COc1ccc(C(=O)OCC(=O)c2c[nH]c3ccccc23)cc1OC	5543	36.9*	39.2*	-4.9	-11.4	x	27.7*	3.3	-10.7
CC(=O)Nc1ccc(S(=O)(=O)NCc2ccc3c(c2)cc(C)n3C)cc1	1283	71.8*	-115.1	1.8	-112.1	-6.5	18.9	22.7	-6.6
O=S1(=O)c2ccc(N3CCC[C@H]3CO)cc2O[C@H]2CCN1C2	x	x	x	-8.5	x	x	x	x	x
CC1CCCN(c2cccc3c2S(=O)(=O)N(Cc2cccc(Cl)c2)[C@@H](C)[C@H](c2ccccc2)O3)C1 (some centres undefined)	x	x	x	-0.5	x	x	x	x	x
CC1(c2nnnn2-c2ccc3ccccc3c2)CSCC(=O)N1C1CC1 (centres undefined)	x	x	x	-6.4	x	x	x	x	x
Cc1ccc(NC(=S)NC(=O)c2ccc(Br)o2)c(C)c1	4549	0.3	-3.0	-1.4	-0.2	-1.0	x	x	x
SMILES	Autofluor counter	BoNT-A LC inh2	Anthrax LF prot	CCHF vOTU inh	BoNT-F LC inh	SARS 3CLpro inh	BoNT-A LC CP2	LF protease CP2	BoNT-F LC CP2
COc1ccc(OC)c(NC(=O)CC2SC(=Nc3ccccc3)N(CCc3ccccn3)C2=O)c1 (centres undefined)	2027	1.1	-1.0	3.1	-3.6	3.0	x	x	x
O=C(CCc1ccccc1)N[C@H]1[C@H](OC(=O)c2cnccn2)CCC[C@@]12C(=O)N(Cc1ccccc1)c1ccccc12	x	x	x	8.3	x	x	x	x	x
CCOC(=O)Oc1ccc2c(=O)c(Oc3cccc(C)c3)coc2c1	7981	0.5	-2.6	-24.5	-2.6	1.6	x	x	x
Cc1cc2cc(CNC(=O)Cc3cccs3)ccc2n1C	2301	74.8*	-52.9	x	-62.3	x	19.6	9.2	-22.7
COc1ccccc1C(=O)n1ccc2ccc(-c3ccc4ccn(Cc5ccc(C#N)cc5)c4c3)cc21	x	x	x	-31.7	x	x	x	x	x
O=C(NCc1ccc2c(c1)OCO2)c1ccc2c(c1)OCO2	4997	-0.7	-1.5	5.0	-1.3	1.8	x	x	x
Cc1ccc(C(=O)NCC(=O)OCc2nc3sc(C)c(C)c3c(=O)[nH]2)cc1	x	x	x	3.9	x	x	x	x	x
Cc1cc2cc(CNC(=O)C3CCCC3)ccc2n1C	3369	44.6*	1.3	-2.1	-32.1	x	4.2	4.4	-1.8
Cc1cc2cc(CNC(=O)c3ccc(S(=O)(=O)N(C)C)cc3)ccc2n1C	1889	81.6*	-63.6	9.3	-66.1	3.2	8.7	8.7	17.9
COc1ccc2cc(C3=CC(=O)CC(C)(C)C3=O)ccc2c1	3419	26.5	32.1*	-8.1	22.0	x	8.6	5.7	3.5
CC(C)CN1C(=O)[C@]2(CC(=O)N(C)C2c2ccccc2)c2cc(-n3cc(CCc4ccccc4)nn3)ccc21 (some centres undefined)	x	x	x	9.7	x	x	x	x	x
